The nature of test [1]: Viability qHTS for spleen associated tyrosine kinase inhibitor (SYKi) naive MV4-11 cells (AID 1963823). Note: nearly all actives have a fitted effect of over 40% in size. The note with it: MV4-11 AML viability, CellTiter-Glo luminescence, 72 h; series mostly up to 45 µM. Summed up: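 Luminescence from CellTiter-Glo, developed 10 min at room temperature, gave viability of MV4-11 cells never exposed to SYK inhibitor. Cells (500/well) had been incubated with compounds for 72 hr under standard culture conditions.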
For orientation: qHTS replaces the single test concentration by a dilution series.

Test [2] can be described thus: Viability qHTS for spleen associated tyrosine kinase inhibitor (SYKi) drug resistant MV4-11 cells (AID 1963824). Note: nearly all actives have a fitted effect of over 35% in size. The note with it: SYKi-resistant MV4-11 viability, CellTiter-Glo, 72 h; series mostly up to 45 µM. In short, it runs like this: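 SYK-inhibitor-resistant MV4-11 AML cells were seeded at 500 per well onto compound and cultured 72 hours (37 °C, 5% CO2). CellTiter-Glo was then added, and after 10 min at room temperature, luminescence gave viability.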

Test [3] in a line: Cellular viability qHTS for adrenocortical cancer (ACC) cell line SW-13 (AID 1963989).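 For activity (max response): cells grown in serum-free medium with ITS supplement; % is set by controls: 0 for no effect and ±100 for the full control effect.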 Note: nearly all actives have a fitted effect of over 65% in size. Particulars: SW-13 ACC cells viability, CellTiter-Glo, 48 h; activity (max response): stronger effect = lower value. Summed up:
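Compound titrations (up to 46 uM final, in DMSO) were applied to SW-13 cells for 48 h at 37C/5% CO2. Reading used CellTiter-Glo after 20 min at room temperature; fitted curves yielded IC50 and efficacy.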

A short description of test [4]: Cellular viability qHTS for adrenocortical cancer (ACC) cell line NCI-H295R (AID 1963990). Note: nearly all actives have a fitted effect of over 60% in size. Particulars: CellTiter-Glo ATP luminescence, 48 h; series mostly up to 46.1 µM. Summed up: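 Readout: CellTiter-Glo luminescence, 20 min RT. Exposure: 48 h, 37C/5% CO2. Cells: NCI-H295R, ITS-DMEM serum-free. Range: up to 46 uM. Analysis: 4PL fit, IC50 plus efficacy.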

Consider 24 compounds from PubChem BioAssay (NCATS).

Each structure is given as a SMILES string. Values joined by “and” are separate entries in the source; they are usually repeats but may differ in a detail not shown here. Equal values may be shown once. Inconclusive results are not listed. More than one record can exist for a structure, and the calls need not agree. Active and inactive are the calls of the source. Calls come from the whole dose curve; as a rule, active = well fitted curve in the direction sought with a large enough effect; inconclusive = small, poorly fitted or top-dose-only effect, or another doubt; inactive = no such curve, though single readings can be large; an effect the other way counts as inactive or inconclusive.
Potency is the fitted concentration of half-maximal effect.

Consider `CC[C@]1(O)C[C@@H]2CN(CCc3c([nH]c4ccccc34)[C@@](C(=O)OC)(c3cc4c(cc3OC)N(C)[C@H]3[C@@](O)(C(=O)OC)[C@H](OC(C)=O)[C@]5(CC)C=CCN6CC[C@]43[C@@H]65)C2)C1`, for which the Potency is 211 nM (active) and 36.6 nM (active) in test [1]; “inactive and 94.4 nM (active) and 18.4 nM (active)” in test [2]; 25.9 nM (active) and 92 nM (active) in test [3]; 116 nM (active) and 291 nM (active) in test [4].
Take `C[C@H]1O[C@@H](O[C@H]2[C@@H](O)C[C@H](O[C@H]3[C@@H](O)C[C@H](O[C@H]4CC[C@@]5(C)[C@H](CC[C@@H]6[C@@H]5C[C@@H](O)[C@]5(C)[C@@H](C7=CC(=O)OC7)CC[C@]65O)C4)O[C@@H]3C)O[C@@H]2C)C[C@H](O)[C@@H]1O`: the Potency in test [1] was 103 nM (active) and 118 nM (active); in test [2], 58 nM (active) and 118 nM (active); in test [3], 0.0708 µM (active); in test [4], 0.126 µM (active).
In the case of `Cc1onc(-c2c(Cl)cccc2Cl)c1C(=O)N[C@@H]1C(=O)N2[C@@H]1SC(C)(C)[C@@H]2C(=O)O`, the Potency entry in test [1], in test [2] and in test [4] was “inactive” in each case. The activity (max response) in test [3] is 1.28% (inactive).
On to `CC(=O)O/N=C1\C(=O)N(Cc2cc(Cl)ccc2Cl)c2ccc(Cl)cc21`, for which the Potency in test [1] was 5.9 µM (active); in test [2], 8.33 µM (active); in test [4], 0.562 µM (active). The activity (max response) in test [3] was -2.12% (inactive).
As for `C=CC(=O)Nc1cc(Nc2nccc(-c3cn(C)c4ccccc34)n2)c(OC)cc1N(C)CCN(C)C`, the Potency in test [1] is 1.46 µM (active); in test [2] it was 0.934 µM (active); in test [3], 2 µM (active); in test [4] it was 3.98 µM (active).
As for `O=C1OC(CN2CCOCC2)CN1/N=C/c1ccc([N+](=O)[O-])o1` (stereo unspecified), the Potency result in test [1] was “inactive”. Moreover, the Potency in test [2] was 8.41 µM (active); in test [4], 16.4 µM (active). In addition, the activity (max response) in test [3] is -3.41% (inactive).
Regarding `O=C(CCl)Nc1cccc(NC2=NS(=O)(=O)c3ccccc32)c1`, the Potency in test [1] is 2.63 µM (active); in test [2], 2.63 µM (active); in test [3] it was 8.91 µM (active); in test [4] it was 3.16 µM (active).
As for `CCCNC(C)C(=O)Nc1ccccc1C` (stereo unspecified), the Potency entry in test [1], in test [2] and in test [4] was “inactive” throughout. The activity (max response) in test [3] is 8.91% (inactive).
In the case of `O=C(NO)c1cnc(NC2(c3ccccc3)CC2)nc1`, the Potency in test [1] is 5.25 µM (active); in test [2], 4.17 µM (active); in test [3], 10 µM (active); in test [4], 3.98 µM (active).
`COc1cc(C(=O)O)ccc1NC(=O)[C@@H]1N[C@@H](CC(C)(C)C)[C@](C#N)(c2ccc(Cl)cc2F)[C@H]1c1cccc(Cl)c1F`: the figures for the Potency in test [1] and in test [2] were 6.61 µM (active) and 5.25 µM (active), respectively. The activity (max response) in test [3] is 1.9% (inactive). In addition, the Potency entry in test [4] was “inactive”.
Turning to `CCCCN1C[C@H](O)[C@@H](O)[C@H](O)[C@H]1CO`, the Potency entry in test [1], in test [2] and in test [4] was “inactive” in each case. Besides, the activity (max response) in test [3] is -2.93% (inactive).
With `CN(Cc1ccc(/C=C/C(=O)NO)cc1)CC12CC3CC(CC(C3)C1)C2`, the Potency in test [1] was 0.296 µM (active); in test [2], 0.235 µM (active); in test [3], 2.24 µM (active); in test [4] it was 0.447 µM (active).
As for `O=C1O[C@H](CO)[C@@H](O)[C@H](O)[C@H]1O`, the Potency result in test [1], in test [2] and in test [4] was “inactive” each time. Moreover, in test [3], the activity (max response) is 5.91% (inactive).
As to `Clc1ccc(-c2nc3sccn3c2/C=N/OCc2ccc(Cl)c(Cl)c2)cc1`, the Potency result in test [1], in test [2] and in test [4] was “inactive” each time. The activity (max response) in test [3] is 3.29% (inactive).
For `O=C(O)c1cc(=O)c2ccccc2o1`, the Potency entry in test [1], in test [2] and in test [4] was “inactive” in each case. Besides, the activity (max response) in test [3] was -0.886% (inactive).
Take `COC1=C(OC)C(=O)C(C/C=C(\C)CC/C=C(\C)CC/C=C(\C)CC/C=C(/C)CC/C=C(\C)CC/C=C(\C)CC/C=C(\C)CC/C=C(\C)CC/C=C(\C)CCC=C(C)C)=C(C)C1=O`: the Potency entry in test [1], in test [2] and in test [4] was “inactive” in each case. In addition, the activity (max response) in test [3] is 3.03% (inactive).
On to `CC(C)COCC(CN(Cc1ccccc1)c1ccccc1)N1CCCC1` (stereo unspecified), for which the Potency in test [1] was 13.3 µM (active) and 14.8 µM (active); in test [2], 15 µM (active) and 11.8 µM (active); in test [3], 4.11 µM (active) and 28.2 µM (active); in test [4], 15.8 µM (active).
With `CN=C(NC#N)NCCSCc1nc[nH]c1C`, the Potency result in test [1], in test [2] and in test [4] was “inactive” each time. Besides, the activity (max response) in test [3] is -4.08% (inactive).
Consider `C[C@@H](Oc1ccc2[nH]nc(/C=C/c3cnn(CCO)c3)c2c1)c1c(Cl)cncc1Cl`, for which the Potency was 0.0235 µM (active) in test [1], 0.0525 µM (active) in test [2], 3.98 µM (active) in test [3] and 5.01 µM (active) in test [4].
Regarding `O=C1CC(c2c[nH]c3ccc(F)cc23)C(=O)N1` (stereo unspecified), the Potency entry in test [1], in test [2] and in test [4] was “inactive” in each case. Besides, in test [3], the activity (max response) is -18.5% (inactive).
`C[C@]12CCCN1CC1=NNC(=O)c3cc(F)cc4[nH]c2c1c34`: the Potency in test [1] is 2.63 µM (active); in test [2], 6.61 µM (active). Besides, in test [3], the activity (max response) was -23.5% (inactive). Further, in test [4], the Potency result was “inactive”.
In the same order, the values of `Cc1cccc(C)c1NC(=O)CC12CCCN1CCC2` are “inactive”, “inactive”, 1.71% (inactive) and “inactive”.
As for `OC1(c2ccc(Cl)c(C(F)(F)F)c2)CCN(CCCC(c2ccc(F)cc2)c2ccc(F)cc2)CC1`, the Potency in test [1] was 2.66 µM (active) and 3.66 µM (active); in test [2], 2.99 µM (active) and 3.26 µM (active); in test [3], 4.11 µM (active); in test [4], 3.66 µM (active).
As for `Cc1cc(O[C@@H](CCC(F)(F)F)c2ccc(C(=O)NCCC(=O)O)cc2)cc(C)c1-c1ccc(C(C)(C)C)cc1`, the Potency in test [1] was 13.2 µM (active); in test [2] it was 9.34 µM (active); in test [3] it was 25.1 µM (active); in test [4], 22.4 µM (active).
